We go through 17 compounds from PubChem BioAssay.

The test system of assay [1] is PRMT1 (protein arginine N-methyltransferase 1). Briefly: PRMT1 binders on small-molecule microarrays, primary screen, biochemical, small-molecule microarray, 635 nm fluorescence (AID 1088).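 Also: binding of Prmt1 protein to compounds spotted on small-molecule microarray slides.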 The conditions noted are these: small-molecule microarray binding, higher = more signal.
Assay [2] is described as follows: yeast growth modulation, basal conditions, primary screen, YJM789 clinical isolate, OD600, 24 h (AID 1089).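 Also: growth of clinical yeast isolate S. cerevisiae YJM 789 seeded 1000 cells per well; test concentration not given here.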 The conditions noted are these: S. cerevisiae YJM789 growth, higher = more signal, called active from +8 up or from −8 down.
Assay [3] can be described thus: fission yeast growth modulation, primary screen, strain 972, OD600, 24 h, no modulator (AID 1090).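 Also: basal condition with compound alone and no growth modifier present; test concentration not given here.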 As to conditions: S. pombe 972 growth, higher = more signal, called active from +8 up or from −8 down.
The nature of assay [4]: S. cerevisiae growth modulation with rapamycin, primary screen, strain BY4716, OD600, 96 h (AID 1091). Also: test concentration not given here. The conditions noted are these: higher = more signal, called active from +8 up or from −8 down.
The target in assay [5] is Torsin-1A-interacting protein 2 (Homo sapiens) (UniProt Q8NFQ8). Kind of assay: LULL1 binders on small-molecule microarray, primary screen, cell lysate, human LULL1 lysate, 635/667 nm fluorescence (AID 1092).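 Also: probe is lysate of COS7 cells overexpressing human LULL1; score merges per-feature 667 nm fluorescence with signal-to-noise.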 As to conditions: hLULL1 lysate binding, 635 nm fluorescence, higher = more signal.
Assay [6] is described as follows: E. coli growth modulation, two-sided OD650, primary screen, E. coli filamentation project, strain DRC41, 24 h (AID 1093).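 Also: MC1000 strain lacking acrAB efflux and sulA so SOS filamentation is blocked; test concentration not given here.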 As to conditions: OD650, 24 h, higher = more signal, called active from +8 up or from −8 down.
Assay [7] is described as follows: small-molecule microarray binders of probe aLefty2, primary screen, biochemical, biotinylated probe, 635/667 nm fluorescence (AID 1094).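 Also: score merges spot fluorescence near 667 nm with spot signal-to-noise ratio.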 The conditions noted are these: higher = more signal.
Assay [8] concerns Noggin (protein binding on small-molecule microarray). Kind of assay: Noggin binders on small-molecule microarray, primary screen, biochemical, 635/667 nm fluorescence (AID 1095).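 Also: score merges 667 nm feature fluorescence with signal to noise over triplicate slides.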 The conditions noted are these: 635 nm fluorescence, higher = more signal.
In assay [9] the target is Neurogenic locus notch homolog protein 3 (Homo sapiens) (UniProt Q9UM47). Briefly: NOTCH3 binders on small-molecule microarray, primary screen, biochemical, 635/667 nm fluorescence (AID 1096). The conditions noted are these: NOTCH3 binding, 635 nm fluorescence, higher = more signal.
Assay [10] in a line: small-molecule microarray binders of probe aEGFR, primary screen, biochemical, biotinylated probe, 635/667 nm fluorescence (AID 1097).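 Also: probe is a biotinylated anti-EGFR antibody binding compounds printed on slides; score combines fluorescence near 667 nm and signal to noise of each spot.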 As to conditions: higher = more signal.

The structures appear in SMILES notation. Activity calls are given as the source filed them.

Sequence of Neurogenic locus notch homolog protein 3 (Homo sapiens) (Q9UM47 whole entry, looked up): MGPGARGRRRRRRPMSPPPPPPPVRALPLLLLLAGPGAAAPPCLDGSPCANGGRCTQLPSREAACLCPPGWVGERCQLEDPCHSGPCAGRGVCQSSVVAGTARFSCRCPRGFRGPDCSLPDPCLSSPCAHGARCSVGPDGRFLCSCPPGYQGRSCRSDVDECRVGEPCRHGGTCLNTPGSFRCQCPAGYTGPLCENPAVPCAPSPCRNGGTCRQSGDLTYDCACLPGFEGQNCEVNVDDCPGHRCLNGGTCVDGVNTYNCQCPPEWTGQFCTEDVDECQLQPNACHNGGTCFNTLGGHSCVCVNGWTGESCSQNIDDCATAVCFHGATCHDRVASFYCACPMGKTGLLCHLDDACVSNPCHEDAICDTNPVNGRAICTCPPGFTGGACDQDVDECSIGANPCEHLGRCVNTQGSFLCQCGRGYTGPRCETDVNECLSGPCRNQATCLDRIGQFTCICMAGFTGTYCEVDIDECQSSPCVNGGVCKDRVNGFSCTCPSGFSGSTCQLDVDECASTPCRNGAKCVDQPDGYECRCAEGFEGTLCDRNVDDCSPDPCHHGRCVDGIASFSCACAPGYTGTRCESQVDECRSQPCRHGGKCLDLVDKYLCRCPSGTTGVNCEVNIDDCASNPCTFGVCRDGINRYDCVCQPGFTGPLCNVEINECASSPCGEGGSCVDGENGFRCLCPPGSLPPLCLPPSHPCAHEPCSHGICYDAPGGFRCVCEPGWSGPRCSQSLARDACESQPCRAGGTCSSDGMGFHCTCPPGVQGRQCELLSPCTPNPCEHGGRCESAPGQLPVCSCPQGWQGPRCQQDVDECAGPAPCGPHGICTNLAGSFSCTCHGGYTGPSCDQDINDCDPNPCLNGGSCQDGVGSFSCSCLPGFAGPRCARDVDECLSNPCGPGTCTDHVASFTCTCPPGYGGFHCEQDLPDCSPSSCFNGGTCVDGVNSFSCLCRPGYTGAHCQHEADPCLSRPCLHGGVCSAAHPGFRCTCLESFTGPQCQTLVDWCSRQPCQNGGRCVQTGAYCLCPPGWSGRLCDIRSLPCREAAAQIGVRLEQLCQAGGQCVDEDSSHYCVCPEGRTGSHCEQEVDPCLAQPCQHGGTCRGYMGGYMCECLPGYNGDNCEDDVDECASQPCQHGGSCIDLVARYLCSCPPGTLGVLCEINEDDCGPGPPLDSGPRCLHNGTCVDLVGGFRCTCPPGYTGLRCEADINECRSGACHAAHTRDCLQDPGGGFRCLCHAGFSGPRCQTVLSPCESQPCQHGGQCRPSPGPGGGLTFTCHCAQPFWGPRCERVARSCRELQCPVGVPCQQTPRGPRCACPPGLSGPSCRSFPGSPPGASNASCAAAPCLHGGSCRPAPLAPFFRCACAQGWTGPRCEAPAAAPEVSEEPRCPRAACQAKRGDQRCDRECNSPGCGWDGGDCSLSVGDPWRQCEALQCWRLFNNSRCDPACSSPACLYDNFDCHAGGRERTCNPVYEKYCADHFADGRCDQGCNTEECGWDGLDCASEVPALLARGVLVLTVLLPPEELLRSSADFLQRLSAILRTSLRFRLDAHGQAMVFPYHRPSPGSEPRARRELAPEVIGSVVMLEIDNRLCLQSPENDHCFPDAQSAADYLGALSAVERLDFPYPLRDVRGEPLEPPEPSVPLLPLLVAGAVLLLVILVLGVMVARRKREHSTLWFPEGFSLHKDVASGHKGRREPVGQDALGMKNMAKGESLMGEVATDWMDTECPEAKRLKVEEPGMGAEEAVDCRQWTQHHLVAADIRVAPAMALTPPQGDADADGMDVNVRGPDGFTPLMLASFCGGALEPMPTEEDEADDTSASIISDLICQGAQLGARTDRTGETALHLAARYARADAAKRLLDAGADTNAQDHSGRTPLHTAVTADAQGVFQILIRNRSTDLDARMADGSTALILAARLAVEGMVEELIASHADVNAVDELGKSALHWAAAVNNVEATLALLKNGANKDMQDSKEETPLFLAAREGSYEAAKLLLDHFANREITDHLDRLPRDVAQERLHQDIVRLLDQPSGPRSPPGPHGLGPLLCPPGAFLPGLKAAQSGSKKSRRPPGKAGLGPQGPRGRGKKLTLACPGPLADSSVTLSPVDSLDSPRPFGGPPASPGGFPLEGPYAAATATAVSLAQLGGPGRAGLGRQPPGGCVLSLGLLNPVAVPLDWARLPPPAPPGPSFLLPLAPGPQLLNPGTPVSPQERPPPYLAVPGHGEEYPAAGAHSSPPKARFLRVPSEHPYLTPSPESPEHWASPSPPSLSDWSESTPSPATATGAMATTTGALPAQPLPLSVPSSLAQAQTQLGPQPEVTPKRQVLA
Sequence of Torsin-1A-interacting protein 2 (Homo sapiens) (Q8NFQ8 whole entry, looked up): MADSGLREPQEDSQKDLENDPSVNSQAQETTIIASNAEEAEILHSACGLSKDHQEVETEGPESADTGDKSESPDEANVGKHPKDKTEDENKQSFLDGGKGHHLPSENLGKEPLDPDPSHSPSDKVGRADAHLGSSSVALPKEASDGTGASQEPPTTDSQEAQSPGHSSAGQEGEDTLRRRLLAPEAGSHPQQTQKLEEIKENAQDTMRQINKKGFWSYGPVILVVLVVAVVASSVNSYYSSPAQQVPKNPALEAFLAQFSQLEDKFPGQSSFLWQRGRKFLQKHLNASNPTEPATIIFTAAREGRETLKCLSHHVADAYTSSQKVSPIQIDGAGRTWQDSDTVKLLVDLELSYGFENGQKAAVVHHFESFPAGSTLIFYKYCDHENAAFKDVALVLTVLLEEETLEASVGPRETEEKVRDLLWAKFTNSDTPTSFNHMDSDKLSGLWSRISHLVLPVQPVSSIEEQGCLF

Consider `COc1ccc([Si](C)(C)[C@@H]2[C@@H](CC(=O)N(CCO)Cc3ccccc3)O[C@]3(C(=O)N(Cc4ccc(N5C(=O)c6cccc7cccc5c67)cc4)c4ccccc43)[C@H]2C)cc1`, for which the composite z-score in assay [1] is 1.57; in assay [5], 1.63; in [7] it was -0.0785; in assay [8] it was 0.77; in assay [9] it was 0.223; in assay [10] it was -0.116. Also, the z-score in assay [2] was 0.655 (inactive); in assay [3] it was 0.27 (inactive); in assay [4], 3.51 (inactive); in assay [6], 0.309 (inactive).
As to `CCOC(=O)c1cn(C[C@H](Cc2ccccc2)NC(=O)N[C@H](CO)CCc2oc(C(C)=O)c(C(=O)OC)c2C(=O)OC)nn1`, the composite z-score in assay [1] was 1.54; in assay [5] it was 1.36; in assay [7], -0.0615; in assay [8] it was 1.15; in assay [9], 1.08; in [10] it was 0.272. Also, the z-score is 0.511 (inactive) in assay [2], -0.342 (inactive) in assay [3], 0.018 (inactive) in assay [4] and -0.616 (inactive) in assay [6].
Consider `[N-]=[N+]=Nc1ccccc1[C@@H]1OC(c2ccc(OCCCO)cc2)=N[C@]1(CCS(=O)(=O)c1ccccc1)C(=O)NCC(O)CO` (stereo not given in full), for which the composite z-score in assay [1] was 0.856; in [5] it was 3.1; in [7] it was -0.116; in assay [8], 0.351; in assay [9] it was 0.0354; in [10], -0.147. The z-score in [2] was 0.678 (inactive); in [3], 0.636 (inactive); in assay [4] it was 0.347 (inactive); in assay [6], 0.679 (inactive).
As to `NCCCCCCNC(=O)[C@@H]1C[C@@H]2C(=O)N3CCC[C@H]3C(=O)N2[C@@H]1c1cccc(OCCO)c1`, the composite z-score in [1] turned out to be 1.06; in assay [5], 1.74; in [7], 0.0686; in assay [8], 1.1; in [9], 0.73; in [10], 0.0713. For the same compound, the z-score is -1.18 (inactive) in assay [2], -0.822 (inactive) in [3], -0.651 (inactive) in assay [4] and 0.974 (inactive) in assay [6].
In the case of `O=C1C[C@]2(c3ccc([N+](=O)[O-])cc3)C(=O)N(C3CC3)c3cc(CO)ccc3[C@H]2N1C1CCCCC1`, the composite z-score in [1] was 0.788; in assay [5] it was 1.2; in assay [7] it was -0.171; in assay [8], -0.533; in [9], -0.105; in assay [10] it was -0.0656. Further, the z-score is 0.0359 (inactive) in assay [2], 0.389 (inactive) in assay [3], -1.04 (inactive) in assay [4] and 0.221 (inactive) in [6].
Take `NC(=O)N1C(=O)C2C(C1=O)C1C=C(CCCO)C2C(c2ccc(CN3CCCC3)cc2)N1Cc1sc2ccccc2c1Cl` (stereo not given): the composite z-score was 0.634 in [1]; 1.97 in assay [5]; -0.208 in assay [7]; -0.275 in assay [8]; -0.348 in assay [9]; -0.112 in assay [10]. Further, the z-score was -0.75 (inactive) in assay [2], -0.399 (inactive) in assay [3], -1.27 (inactive) in [4] and 0.465 (inactive) in assay [6].
For `COC(=O)C1(Cc2ccccc2)C=C2C(=C(C)C(=O)C2C)CN1` (stereo not given), the composite z-score in [1] is -0.467; in assay [5], 2.04; in assay [7], 0.732; in [8], -0.233; in assay [9], -0.016; in [10] it was -0.0146. For the same compound, the z-score in assay [2] is -1.06 (inactive); in [3], 0.163 (inactive); in assay [4], -0.0472 (inactive); in [6], -0.366 (inactive).
Regarding `O=C(O)[C@H](Cc1ccccc1)n1cc(C2(O)CCCCC2)nn1`, the composite z-score in assay [1] was 0.499; in [5], 1.71; in assay [7], -0.137; in assay [8], 0.392; in [9], 0.541; in [10], -0.0211. Moreover, the z-score in assay [2] was -0.418 (inactive); in assay [3], 0.255 (inactive); in assay [4], -0.444 (inactive); in [6] it was -1.15 (inactive).
As for `O=C1C2C=CC(C(O)c3c(F)cccc3Cl)N(Nc3ccc([N+](=O)[O-])cc3)C2C(=O)N1c1ccccc1` (stereo not given), the composite z-score in assay [1] is 1.55; in assay [5], 3.54; in [7] it was 0.13; in assay [8], 0.432; in assay [9], 1.09; in [10] it was -0.0021. Moreover, the z-score in assay [2] was -1.01 (inactive); in assay [3] it was 1.35 (inactive); in assay [4], 4.59 (inactive); in assay [6], 0.636 (inactive).
For the compound `C=C(CCCC)/C(=C/C[C@H](OC(C)=O)c1cccc(OCCO)c1)c1cnc2ccccc2c1`, the composite z-score in assay [1] was 0.12; in [5], -0.0488; in assay [7] it was -0.116; in assay [8] it was -0.271; in assay [9] it was 0.0799; in assay [10], -0.169. For the same compound, the z-score in assay [2] is 1.94 (inactive); in assay [3], 0.924 (inactive); in assay [4], 1.32 (inactive); in assay [6] it was 0.442 (inactive).
As for `COCCOC(=O)N1C(=O)[C@@]2(c3cc(C#CCC(C(=O)OC)C(=O)OC)ccc31)[C@H](C(N)=O)[C@H]1C(=O)O[C@H](c3ccccc3)[C@H](c3ccccc3)N1[C@@H]2c1ccc(O)cc1`, the composite z-score in assay [1] was determined as 1.54; in assay [5], 2.58; in [7], 0.126; in [8], 1.12; in assay [9], 1.07; in [10], 0.0254. Moreover, the z-score was 2.77 (inactive) in [2], 2.65 (inactive) in assay [3], 7.43 (inactive) in assay [4] and 0.819 (inactive) in [6].
As to `C#CCN1[C@@H](Cc2ccccc2)C(=O)O[C@H](Cc2ccccc2)[C@@H]1/C=C/C1CC1`, the composite z-score is -0.101 in [1]; 1.14 in assay [5]; -0.185 in [7]; 0.33 in assay [8]; 0.246 in assay [9]; -0.0422 in [10]. Also, the z-score in [2] is 0.295 (inactive); in assay [3] it was -0.361 (inactive); in assay [4], 0.148 (inactive); in assay [6] it was 0.855 (inactive).
As for `CCCNC(=O)[C@@]1(c2ccc([N+](=O)[O-])cc2)CC(=O)N(C(C)C)[C@@H]1c1ccc(CO)cc1`, the composite z-score is -0.854 in [1]; 1.41 in [5]; -0.268 in assay [7]; -1.27 in assay [8]; -0.124 in assay [9]; -0.278 in assay [10]. Further, the z-score was -0.836 (inactive) in [2], -1 (inactive) in [3], -0.594 (inactive) in assay [4] and 0.353 (inactive) in assay [6].
With `C=CCOC(=O)[C@H]1[C@@H]2C(=O)O[C@@H](c3ccccc3)[C@@H](c3ccccc3)N2[C@@H](c2ccc(OCCOC(=O)[C@H]3C[C@H]4C(=O)N[C@@H](CC(C)C)C(=O)N4[C@H]3c3ccc(O)cc3)cc2)[C@]12C(=O)Nc1ccccc12`, the composite z-score in assay [1] is 1.53; in assay [5], 2.42; in assay [7], -0.084; in [8], 0.993; in assay [9], 1.08; in assay [10], 0.11. Also, the z-score in [2] was 2.24 (inactive); in assay [3], 1.47 (inactive); in assay [4], 3.92 (inactive); in [6] it was 0.0375 (inactive).
Take `Cc1ccc(F)cc1S(=O)(=O)N[C@H]1CCN(Cc2ccc(OC(C)C)cc2)C1`: the composite z-score in assay [1] is 1.48; in assay [5] it was 1.17; in assay [7], -0.218; in assay [8], 1.41; in assay [9], 0.0527; in assay [10], -0.18. Moreover, the z-score is -1.09 (inactive) in assay [2], -13.1 (active) in [3], -1.03 (inactive) in assay [4] and -2.66 (inactive) in [6].
Regarding `CC(C)[Si](C#CCCc1ccccc1)(O[C@H](c1ccccc1)c1cn(Cc2ccccc2)nn1)C(C)C`, the composite z-score in assay [1] was 1.25; in assay [5], 0.958; in assay [7], -0.0095; in [8], 0.797; in [9] it was 1.13; in [10] it was 0.0276. In addition, the z-score in [2] was -1.17 (inactive); in assay [3] it was -12.3 (active); in [4] it was -0.778 (inactive); in assay [6], 0.791 (inactive).
For the compound `CO[C@H]1O[C@H](CO)[C@@H](OC(=O)Nc2ccccc2)[C@H](OC(=O)Nc2ccccc2)[C@H]1OC(=O)Nc1ccccc1`, the composite z-score in [1] is 1.43; in assay [5], 3.49; in assay [7] it was -0.134; in assay [8], 0.772; in assay [9], 0.814; in assay [10] it was -0.0978. The z-score is 1.55 (inactive) in assay [2], 0.759 (inactive) in assay [3], 0.997 (inactive) in assay [4] and 0.758 (inactive) in assay [6].
